From article PMC7826789 (International Journal of Molecular Sciences, 2021)

Key:
Conditions in all cases: Compound Concentration (nM):1000
PAK1 = system: PAK1
PAK2 = system: PAK2
PAK3 = system: PAK3
PAK4 = system: PAK4
PAK6 = system: PAK6
PAK7 = system: PAK7
PCTK1 = system: T1, PCTK1
T1 construct: gene CDK16

PCTK2 = system: T2, PCTK2
T2 construct: gene CDK17

PCTK3 = system: T3, PCTK3
T3 construct: gene CDK18

PDGFRA = system: PDGFRA
PDGFRB = system: PDGFRB
PDPK1 = system: PDPK1
PFCDPK1(P.falciparum) = system: T4, PFCDPK1(P.falciparum)
T4 construct: gene CDPK1

PFPK5(P.falciparum) = system: T5, PFPK5(P.falciparum)
T5 construct: gene MAL13P1.279

PFTAIRE2 = system: T6, PFTAIRE2
T6 construct: gene CDK15

PFTK1 = system: T7, PFTK1
T7 construct: gene CDK14

PHKG1 = system: PHKG1
PHKG2 = system: PHKG2
PIK3C2B = system: PIK3C2B
PIK3C2G = system: PIK3C2G
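Also: KINOMEscan scanMAX binding as percent activity remaining versus control; lower means stronger binding.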

| SMILES | Percent Control (PAK1) [%] | Percent Control (PAK2) [%] | Percent Control (PAK3) [%] | Percent Control (PAK4) [%] | Percent Control (PAK6) [%] | Percent Control (PAK7) [%] | Percent Control (PCTK1) [%] | Percent Control (PCTK2) [%] | Percent Control (PCTK3) [%] | Percent Control (PDGFRA) [%] | Percent Control (PDGFRB) [%] | Percent Control (PDPK1) [%] | Percent Control (PFCDPK1(P.falciparum)) [%] | Percent Control (PFPK5(P.falciparum)) [%] | Percent Control (PFTAIRE2) [%] | Percent Control (PFTK1) [%] | Percent Control (PHKG1) [%] | Percent Control (PHKG2) [%] | Percent Control (PIK3C2B) [%] | Percent Control (PIK3C2G) [%] |
| --- | --- | --- | --- | --- | --- | --- | --- | --- | --- | --- | --- | --- | --- | --- | --- | --- | --- | --- | --- | --- |
| Cl.c1ccc(Cc2nc3ccc(Nc4ncnc5ccccc45)cc3[nH]2)cc1 [GR269666A] | 100 | 100 | 100 | 100 | 100 | 100 | 100 | 100 | 100 | 49 | 100 | 100 | 83 | 100 | 100 | 100 | 100 | 97 | 100 | 89 |
| NS(=O)(=O)c1ccc(Nc2ncc(-c3ccccc3)o2)cc1 [GW572399X] | 100 | 100 | 86 | 100 | 87 | 100 | 3.8 | 100 | 100 | 8.8 | 3.4 | 100 | 27 | 100 | 98 | 100 | 100 | 100 | 100 | 100 |
| COc1cccc(-c2c[nH]c3c(N/N=C/c4ccncc4)ncnc23)c1 [GW814408X] | 100 | 94 | 1.9 | 100 | 100 | 100 | 28 | 75 | 100 | 8.2 | 5.5 | 78 | 5.2 | 97 | 78 | 95 | 100 | 100 | 100 | 92 |
| O=C(Nc1n[nH]c2nc(-c3ccc(O)cc3)c(Br)cc12)C1CC1 [SB-725317] | 89 | 60 | 71 | 100 | 100 | 100 | 24 | 62 | 77 | 29 | 3.4 | 100 | 32 | 100 | 92 | 84 | 100 | 100 | 100 | 100 |
| COc1ccc2[nH]c3c4[nH]c5ccc(OC)cc5c4c4c(c3c2c1)C(=O)NC4=O [GW296115X] | 70 | 91 | 4.2 | 90 | 100 | 91 | 99 | 72 | 80 | 11 | 0.1 | 25 | 29 | 82 | 91 | 85 | 12 | 52 | 94 | 76 |
| CN1CCN(C(=O)c2ccc(NC(=O)Nc3ccc(N(C)c4ccnc(Nc5ccc(CS(C)(=O)=O)cc5)n4)cc3)cc2)CC1.Cl [GW830263A] | 92 | 50 | 0 | 46 | 92 | 67 | 76 | 91 | 96 | 2 | 0 | 68 | 71 | 95 | 100 | 81 | 100 | 100 | 100 | 100 |
| C[C@@H](Oc1cc(-n2cnc3ccc(OC4CCN(C)CC4)cc32)sc1C(N)=O)c1ccccc1Cl [GSK579289A] | 100 | 84 | 0 | 100 | 75 | 74 | 94 | 94 | 86 | 54 | 12 | 100 | 74 | 76 | 74 | 95 | 86 | 81 | 32 | 78 |
| Cl.O=C(O[C@H]1CN[C@H](C#Cc2cc3ncnc(Nc4ccc5c(cnn5Cc5ccccc5)c4)c3s2)C1)N1CCOCC1 [GSK200398A] | 100 | 100 | 63 | 100 | 100 | 89 | 83 | 96 | 100 | 83 | 100 | 89 | 88 | 100 | 91 | 100 | 96 | 98 | 88 | 84 |
| COc1ccc2c(-c3ccnc(Nc4cccc(OC(F)(F)F)c4)n3)cnn2n1 [GW810372X] | 100 | 100 | 100 | 100 | 96 | 100 | 100 | 100 | 99 | 87 | 100 | 100 | 81 | 100 | 100 | 100 | 100 | 100 | 100 | 74 |
| NS(=O)(=O)c1ccc(N/N=C2\C(=O)Nc3ccc(Cl)cc32)cc1 [GW280670X] | 100 | 100 | 100 | 100 | 100 | 100 | 26 | 100 | 100 | 28 | 29 | 100 | 81 | 100 | 100 | 100 | 100 | 100 | 100 | 88 |
